HSF1 inh – HSF1 inhibition. activity change, negative = inhibition, % at 7.5 µM (by protocol). NIH3T3-HGL HSE-luciferase, MG132-induced, luminescence 8 h; stronger effect = lower value. 300,000 compounds, 0.77% hits;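 active means more than half of replicate wells show activity change below -50%, luminescence cut by over half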;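 further: luciferase reports HSF-1 transcriptional activity via heat shock element; 0% = median of DMSO wells and -100% = zero luminescence signal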
HSF1 activator – increases HSF-1 driven luciferase reporter signal | NIH3T3-HGL HSF-1 luciferase reporter, MG132, 8 h; 100% = twice DMSO control signal | activation, % at 9 µM | 300,000 compounds, 1.7% hits;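 active means mean replicate activation of at least 50% with a set share of replicates each reaching 50%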;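 further: 0% = median of the neutral control wells and 100% = twice that signal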
NR0B1 inh – inhibitors of human orphan nuclear receptor DAX1 (NR0B1) | P51843 | HEK293 Gal4-DAX1 luciferase reporter, luminescence | inhibition, % at 6.75 µM | 340,000 compounds, 0.99% hits | AID 504766;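 active means inhibition above the mean over all tested compounds plus 3 SD, cut at about 4.2% in these data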;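 further: 0% = DAX1-transfected cells with DMSO and 100% = empty-vector control cells with DMSO; inhibition shows as a rise in luminescence from relieved DAX1 repression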
GAA850 FXN act – increases GAA850 frataxin promoter reporter activity | 360,000 compounds, 0.56% hits | AID 540364 | HEK293 lucGAA850 FXN promoter luciferase reporter, 24 h; percent of 10 µM SAHA response | activation, % at 6 µM;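 active means activation above the average of all compounds screened plus 3 SD, cutoff fixed separately per campaign, cut at about 7.5% in these data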;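 further: 0% = DMSO wells and 100% = 10 µM SAHA wells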
AHR activator – human AHR activation; AHR-responsive luciferase reporter cells, luminescence; activation, % at 5 µM; AID 2796; 320,000 compounds, 2.5% hits; in the data active means activation above about 47%;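 further: 0% = vehicle wells and 100% = reference agonist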
Target sequence (P35869 whole entry, looked up): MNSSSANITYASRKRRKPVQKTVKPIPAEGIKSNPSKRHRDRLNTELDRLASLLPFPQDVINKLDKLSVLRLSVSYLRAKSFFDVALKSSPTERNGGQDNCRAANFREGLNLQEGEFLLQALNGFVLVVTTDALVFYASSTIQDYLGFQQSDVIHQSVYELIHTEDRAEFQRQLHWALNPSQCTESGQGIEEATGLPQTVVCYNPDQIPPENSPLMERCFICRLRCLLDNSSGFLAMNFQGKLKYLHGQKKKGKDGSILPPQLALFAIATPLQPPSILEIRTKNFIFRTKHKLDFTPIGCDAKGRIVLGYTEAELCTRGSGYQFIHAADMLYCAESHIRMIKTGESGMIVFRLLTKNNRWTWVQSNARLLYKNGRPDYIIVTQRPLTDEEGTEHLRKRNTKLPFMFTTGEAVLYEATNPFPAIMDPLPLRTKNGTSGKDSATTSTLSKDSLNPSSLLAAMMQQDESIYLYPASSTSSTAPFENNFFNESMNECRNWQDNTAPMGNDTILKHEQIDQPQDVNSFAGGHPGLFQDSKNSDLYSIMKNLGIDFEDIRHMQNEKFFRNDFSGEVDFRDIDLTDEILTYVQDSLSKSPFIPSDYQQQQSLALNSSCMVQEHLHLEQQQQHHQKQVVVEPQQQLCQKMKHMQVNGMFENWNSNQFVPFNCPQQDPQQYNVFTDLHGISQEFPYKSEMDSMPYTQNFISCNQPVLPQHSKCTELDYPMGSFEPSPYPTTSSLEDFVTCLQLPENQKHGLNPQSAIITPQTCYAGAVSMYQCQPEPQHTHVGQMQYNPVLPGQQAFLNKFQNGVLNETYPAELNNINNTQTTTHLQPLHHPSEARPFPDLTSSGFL
Numbers without * were called inactive; ? = inconclusive; · = no result shown. This is a sample that favours compounds with a hit; in the whole collection about 5.4% have one here.

SMILES | HSF1 inh | HSF1 activator | NR0B1 inh | GAA850 FXN act | AHR activator
CSCCC(NS(=O)(=O)c1ccc(C)cc1)C(=O)NCC(C)(C)N1CCOCC1 (centres undefined) | · | · | 0 | -1 | -1
Cc1ccc(S(=O)(=O)n2c(=O)oc3ccccc32)cc1 | 61 | 80* | 1 | 1 | 17
Cn1c(=O)c2ccccc2n2c(CCl)nnc12 | 1 | 4 | 0 | 1 | 1
CC(=O)c1ccc(OC2(C)CCN(Cc3ccc4c(c3)OCCO4)C2)cc1 (centres undefined) | · | · | · | 0 | ·
Cc1ccc(/C=C(\C#N)C(=O)Nc2ccccn2)o1 | 37 | 60* | 3 | 3 | 10
Cc1nc2ccccc2nc(C)c1=NOCc1ccccc1Cl | 22 | 55* | 1 | 6 | 19
Cc1ccc(N2C(=O)NC(NS(=O)(=O)c3ccccc3)(C(F)(F)F)C2=O)cc1 (centres undefined) | -79* | -82 | 1 | 0 | 0
Nc1cccc2c1C(=O)N(CCOc1ccccc1F)C2=O | 70 | ? | 1 | -3 | 77*
COC(=O)c1ccccc1-c1ccc(/C=N/NC(N)=O)o1 | -7 | -1 | 0 | 2 | 2
CCC(CC)C(=O)N(C)c1c(C)nc2c(OCc3ccc(Cl)cc3)cccn12 | · | · | · | -3 | ·
COc1ccc(C(=O)/C=C/c2cccc(OCc3ccccc3)c2)cc1CSCC(=O)O | 13 | 23 | 0 | 1 | 2
Cc1ccc(/C=N/N=C2/NC(=O)C(CC(=O)N3CCOCC3)S2)cc1 (centres undefined) | -6 | -19 | 1 | 2 | 3
CC1(C)Cc2nc3[nH]c(=S)[nH]c(=O)c3cc2CO1 | · | · | 4.8* | 2 | 3
CC1CCC(NC(=O)Cn2ncc3ccccc32)CC1 (centres undefined) | 11 | 20 | 6.5* | 5 | 5
O=C(CSc1nnc(C2COc3ccccc3O2)o1)N1CCN(c2ccccc2)CC1 (centres undefined) | -14 | 1 | 1 | 2 | 2
Cc1cccc(N(C(=O)c2ccco2)C(C(=O)NC2CCCC2)c2cccnc2)c1C (centres undefined) | -79* | -84 | -1 | -1 | 4
CN(C)/C=N/c1c(C#N)cnn1-c1ncnc2sc(-c3ccccc3)cc12 | 16 | 44 | -1 | 2 | 58*
CCC(=O)N1CCN(c2ccc(NC(=S)NC(=O)COc3ccccc3)cc2)CC1 | -12 | -33 | -1 | -1 | -3
COc1ccccc1NC(=O)/C(=C\c1cccs1)NC(=O)c1ccco1 | 23 | 40 | 3 | 1 | 66*
O=[N+]([O-])c1ccccc1COc1ccc(Cl)c2cccnc12 | 11 | 44 | 4.8* | 5 | 72*
O=C(Nc1ncc2c(n1)-c1ccccc1CC2)c1ccc(Cl)cc1 | 1 | 4 | 0 | -2 | 75*
COc1cccc(C(=O)NCCNC(=O)c2ccc(C)nc2)c1 | 5 | 23 | 1 | 0 | 0
COc1ccc(NC(=O)C(=O)NCCO)cc1Cl | -1 | 7 | 1 | 1 | 59*
COc1ccc(NC(=O)c2cc(-c3ccccc3OC)on2)cc1 | 14 | 5 | 2 | -4 | 44
O=C(Cn1cc([N+](=O)[O-])cn1)NCC1CCCO1 (centres undefined) | -63* | -71 | 0 | -1 | 2
SMILES | HSF1 inh | HSF1 activator | NR0B1 inh | GAA850 FXN act | AHR activator
Cc1ccc(C2=Nc3ccccc3N=C(C(Cl)Cl)C2)cc1 | 47 | 93* | -1 | -4 | 22
COc1ccc2ccccc2c1CN(C)Cc1ccccc1 | -7 | 0 | -1 | 2 | 2
O=C(Nc1nnc(SCc2ccc(F)cc2)s1)c1ccccn1 | 164 | 223* | 0 | 4 | ·
COc1ccc([N+](=O)[O-])cc1NC(=O)Cc1ccccc1Cl | -1 | 0 | 0 | 2 | 9
CCc1nnc(NC(=O)CSc2ccc(-c3ccc(-n4cccn4)cc3)nn2)s1 | 1 | 12 | 3 | 7 | 4
Cc1cc(C(=O)NNS(=O)(=O)c2ccc(F)cc2)nn1C(C)(C)C | -71* | -79 | 0 | 0 | 6
O=C(CCCc1ccccc1)Nc1ccnn1C1CCN(Cc2ccc(CO)o2)CC1 | -3 | -3 | 1 | 3 | 6
CSc1cccc(NC(=O)c2nnn(Cc3ccccc3)c2N)c1 | 13 | 25 | 0 | 0 | 8
Cc1cc(Nc2cccc(Cl)c2)nc(N2CCOCC2)n1 | 4 | -12 | 1 | 1 | 52*

Screens (PubChem)
